# Most compounds without a hit are left out; they make up all but 4% or so of the library.
# HSV replic up = increases HSV replication in cells; AID 1956; maximum fold increase; HSV replication augmentation in cells, fold increase; 0.005% of 220,000 active; in the data active means maximum fold increase above about 1.5; inconclusive means no clear call, values can overlap the other calls; tested in PC3 cells
# ROMK mod = modulators of human ROMK potassium channel; P48048; Tet-inducible ROMK, thallium flux fluorescence; actives lie on both sides; B-score at 10 µM; 2% of 130,000 active;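 active means signal ratio slope over the read window, or its plate-corrected B-score, at least 3 SD from the plate mean, either direction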;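 further: B-score of the F/F0 ratio slope over 7 to 12 s after thallium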
# Target sequence (P48048 whole entry, looked up): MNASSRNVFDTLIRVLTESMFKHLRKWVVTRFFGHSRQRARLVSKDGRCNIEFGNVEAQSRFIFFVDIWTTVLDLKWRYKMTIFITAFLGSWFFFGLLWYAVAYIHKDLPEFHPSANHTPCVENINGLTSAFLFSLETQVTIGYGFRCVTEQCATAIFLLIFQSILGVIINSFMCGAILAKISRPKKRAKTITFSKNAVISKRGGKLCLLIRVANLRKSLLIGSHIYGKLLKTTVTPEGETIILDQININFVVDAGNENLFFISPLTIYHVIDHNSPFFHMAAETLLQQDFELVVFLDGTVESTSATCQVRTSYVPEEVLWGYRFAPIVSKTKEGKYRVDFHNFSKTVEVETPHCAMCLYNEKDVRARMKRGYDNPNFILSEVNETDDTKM
# Arbovirus inh = arbovirus infection inhibition. 0.37% of 200,000 active. inhibition, % at 10 µM. arbovirus infection cell-based antiviral screen; in the data active means inhibition above about 30%
# Measles CPE = protection of cells from measles virus; Measles virus-infected cells, CPE protection, absorbance; protection (pct of control), % at 4 µM; 1.5% of 140,000 active; AID 841; in the data active means protection mostly above about 24%, no sharp cut-off; inactive means mostly below about 26%
# KCC2 mod = KCC2 (human) Cl- transport modulation; Q9H2X9; KCC2 cells, thallium flux FluoZin-2 fluorescence; B-score of Tl+ flux slope (higher = more flux/activation; lower = inhibition) at 10 µM; 2.2% of 190,000 active; AID 1456;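 active means thallium flux slope and its plate-corrected score both differing from the plate sample mean at a set confidence after two filtering rounds, in either direction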;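 further: slope of fluorescence scaled to starting intensity during 10 to 20 s after thallium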
# ROMK retest = retested hit modulating human ROMK potassium channel; 54% of 3,000 active; normalized thallium flux (F/F0 slope) at 10 µM; ROMK thallium flux, fluorescence ratio; hits give low values; shares compounds with ROMK mod;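 active means Flux at 10 µM at least 3 SD below or above vehicle control mean in one or both replicates; inconclusive means no clear call, values can overlap the other calls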
# The depositor's hits bear a star; i = inactive; ? = inconclusive; nt = not tested or not shown.
SMILES,HSV replic up,ROMK mod,Arbovirus inh,Measles CPE,KCC2 mod,ROMK retest
COc1cccc(CNC(=O)c2cc3c(C)nc4ccccc4c3o2)c1,i,nt,5.2,36.3,nt,nt
CCCNC(=S)Nc1cccc(C(F)(F)F)c1,i,-0.571,7.8,4.5,0.415,?
CN(C)CCNC(=O)c1cc(Br)ccc1Cl,i,nt,8.2,1.2,0.391,nt
CCOc1ccc(OCCn2nnc3ccccc3c2=O)cc1,i,nt,-1.6,nt,0.501,nt
CCCC(=O)Nc1ccc(NC(=S)NC(=O)c2cccs2)cc1,i,nt,-2.2,nt,nt,nt
O=C(NC1CCCCCC1)C1CCCN(S(=O)(=O)c2cccs2)C1 (stereo unspecified),i,nt,-4.6,16.6,-1.81,?
CCC(C)Oc1ccccc1C1CC(=O)NC2=C1C(=O)CCC2 (stereo unspecified),i,2.77*,-9.1,9.0,0.112,0.0925
CCOC(=O)c1c(C)[nH]c(C(=O)COC(=O)c2ccc(O)cc2O)c1C,i,nt,nt,nt,2.33,0.0776
Cn1cnc([N+](=O)[O-])c1NC(C)(C)C,i,0.523,3.5,1.8,-0.688,nt
Cc1ccc(S(=O)(=O)N2CCN(C(=O)CC(C)C)CC2)cc1,i,-0.59,11.8,nt,0.149,nt
CCOC(=O)c1ccc(NC(=O)COc2ccccc2CNC2CCCC2)cc1,i,-2.4,-26.8,nt,0.48,nt
O=C(O)CC(CNS(=O)(=O)c1ccccc1)c1ccccc1 (stereo unspecified),i,nt,5.2,27.3,0.755,?
CCOC(=O)CCS(=O)(=O)c1nc(-c2ccccc2)cc(C(F)(F)F)n1,i,-4.42*,-7.9,6.8,0.0362,0.0549*
O=C(Nc1ccccc1-c1ccccc1)NC1CC2CCCC(C1)N2CCc1ccccc1 (stereo unspecified),i,-3.09*,-10.2,27.9,-1.01,0.0583*
COc1ccc(CC(=O)NNc2ncnc3c2cnn3Cc2ccccc2)cc1OC,i,nt,nt,nt,0.581,0.0783
Cc1ccc(N/C=C(\C#N)S(=O)(=O)c2ccccc2)cc1,i,2.52*,-2.6,nt,0.819,0.0779
C=CCN(CC=C)S(=O)(=O)c1ccc(NC(=S)NC(=O)/C=C/c2ccc(C)cc2)cc1,i,1.71*,5.0,14.6,0.0574,0.0845
Cc1ccc(S(=O)(=O)Nc2cc(NC(=O)CN3CCOCC3)ccc2Cl)cc1,i,nt,10.0,9.8,0.0519,0.0883
CC(=O)c1c(C)[nH]c(C(=O)OCCCCN2C(=O)c3ccccc3C2=O)c1C,i,nt,11.8,12.4,-0.925,0.0609*
CCCCC(=O)Nc1ccc(NC(=S)NC(=O)c2cccs2)cc1OC,i,nt,-0.1,7.8,2.79,nt
CCOc1cccc(NC(=O)/C(C#N)=C/c2cccnc2)c1,i,nt,nt,nt,2.51,0.0351*
CCOC(=O)CS(=O)(=O)c1nc(-c2ccccc2)cc(C(F)(F)F)n1,i,-4.52*,10.7,5.8,-0.182,0.0593*
Cn1c(=O)oc2cc(S(=O)(=O)Nc3cccc(F)c3)ccc21,i,nt,3.1,25.1,0.0737,nt
Cc1ccc(C(=O)COC(=O)CCc2nc3ccccc3[nH]c2=O)cc1C,i,0.0143,3.5,17.1,nt,nt
Cc1noc(NS(=O)(=O)c2ccc(N/C=C\C(=O)c3ccccc3)cc2)c1C,i,nt,0.6,nt,-0.271,nt
SMILES,HSV replic up,ROMK mod,Arbovirus inh,Measles CPE,KCC2 mod,ROMK retest
COc1ccc(CNC(=O)[C@H](C)NC(=O)C2CCN(S(=O)(=O)c3ccc(C)cc3)CC2)cc1,i,0.67,-3.1,6.2,nt,0.0751
O=C(NCC(=O)N(CCN1CCOCC1)C(C(=O)NC1CCCC1)c1ccccc1)c1cccs1 (stereo unspecified),i,-0.568,-3.1,nt,-0.456,nt
N=c1c2c(-c3ccccc3)c(-c3ccccc3)oc2ncn1CCCN1CCOCC1,i,-3.79*,-32.1,6.9,0.832,0.0824
CSc1cccc(NC(=S)NCCCN2CCN(c3ccc(F)cc3)CC2)c1,i,-2.7*,-8.8,nt,-0.341,0.0526*
O=C(NCCSCc1ccc(Cl)cc1)c1cccs1,i,nt,nt,nt,-2.08,nt
COc1ccc(OC)c(C2C3CN(C(C)C)CC=C3C(C#N)=C(N)C2(C#N)C#N)c1 (stereo unspecified),?,-0.961,-6.9,8.6,nt,nt
CCOC(=O)N1CCN(c2nc(-c3ccc(F)cc3)cs2)CC1,i,-2.63*,27.6,21.1,-0.0409,?
Cc1[nH][nH]c(=O)c1C(c1ccc(O)c([N+](=O)[O-])c1)c1c(C)[nH][nH]c1=O,i,nt,-8.5,5.8,0.929,0.0774
C=CCc1cc(Cl)ccc1OCCCNC(C)CC (stereo unspecified),i,-2.63*,-26.4,6.3,1.12,0.0512*
COc1ccccc1C1C([N+](=O)[O-])=CC([N+](=O)[O-])=CN1C (stereo unspecified),?,-4.95*,-4.9,22.5,-4.93,0.0546*
